Source: PubChem (The Scripps Research Institute Molecular Screening Center)
Sampled rows, rich in hits. Any-hit rate of the full collection: about 3.4%.
PAFAH1B2 inh – PAFAH1B2 (human) inhibition; recombinant PAFAH1B2, FP-rhodamine activity probe, fluorescence polarization; 340,000 tested, 1.2% active; inhibition, % at 3.39 µM; P68402; AID 492953;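 active = inhibition above the mean of all tested compounds plus 3 SD, cut at about 24% in these data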
Target sequence (P68402 whole entry, looked up): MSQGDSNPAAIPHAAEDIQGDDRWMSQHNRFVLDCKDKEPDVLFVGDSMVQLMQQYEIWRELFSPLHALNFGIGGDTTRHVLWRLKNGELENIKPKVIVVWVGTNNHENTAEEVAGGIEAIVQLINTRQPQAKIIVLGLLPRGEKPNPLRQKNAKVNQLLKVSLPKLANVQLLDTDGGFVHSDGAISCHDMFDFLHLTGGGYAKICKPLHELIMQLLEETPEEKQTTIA
PP5 inh – blocks human protein phosphatase 5 activity. P53041. AID 1987. purified PP5c, OMFP substrate fluorescence. 320,000 tested, 0.18% active. inhibition, % at 6.7 µM;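 active = inhibition above the campaign's mean inhibition across all tested compounds plus 3 SD, cut at about 9.5% in these data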
PAFAH2 FP inh – PAFAH2 (human) inhibition; recombinant PAFAH2, FP-rhodamine activity probe, fluorescence polarization; AID 492956; inhibition, % at 3.39 µM; 340,000 tested, 0.99% active;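 active = inhibition above the mean over all tested compounds plus 3 SD, cut at about 30% in these data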;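 note: inhibitors block probe labeling of enzyme so polarization drops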
PP1 counter – PP1-alpha (human) inhibition in PP5 counter-screen; purified PP1alpha, OMFP fluorescence; inhibition, % at 6.7 µM; 320,000 tested, 0.9% active; P62136;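 active = inhibition above the mean inhibition of all tested compounds plus 3 SD, computed separately for each screening campaign, cut at about 15% in these data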
Target sequence (P62136 whole entry, looked up): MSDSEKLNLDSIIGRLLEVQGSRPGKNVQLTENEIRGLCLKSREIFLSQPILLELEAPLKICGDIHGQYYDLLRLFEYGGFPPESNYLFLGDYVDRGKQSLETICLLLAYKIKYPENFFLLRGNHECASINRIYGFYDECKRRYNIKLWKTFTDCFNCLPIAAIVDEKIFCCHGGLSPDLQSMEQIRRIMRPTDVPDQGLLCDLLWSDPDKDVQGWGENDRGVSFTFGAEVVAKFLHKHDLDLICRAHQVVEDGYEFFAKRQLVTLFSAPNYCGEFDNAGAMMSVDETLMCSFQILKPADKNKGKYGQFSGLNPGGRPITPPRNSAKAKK
PAFAH1B3 inh – blocks human PAF acetylhydrolase 1B catalytic subunit 3; Q15102; recombinant PAFAH1B3, FP-rhodamine probe, fluorescence polarization; inhibition, % at 3.39 µM; 340,000 tested, 0.28% active;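 active = inhibition above the screen-wide average of all tested compounds plus 3 SD, cut at about 25% in these data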
pPAFAH inh – inhibitors of human plasma PAF acetylhydrolase (pPAFAH) | recombinant pPAFAH, FP-rhodamine probe fluorescence polarization | inhibition, % at 3.39 µM | AID 463082 | Q13093 | 330,000 tested, 1.5% active;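 active = inhibition above the mean inhibition across the screen plus 3 SD, cut at about 25% in these data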;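 note: inhibitors block binding of the rhodamine activity-based probe so polarization drops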
PP1 confirm – human PP1 phosphatase inhibition, confirmation; shares compounds with PP1 counter; purified PP1alpha, OMFP substrate fluorescence; inhibition, % at 6.7 µM; 1,900 tested, 52% active;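 active = mean PP1 inhibition above a set limit taken from the earlier primary screen, cut at about 15% in these data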
PP5 counter – counter-screen for PP1 inhibitors: human PP5 phosphatase inhibition; shares compounds with PP1 counter; purified PP5c, OMFP fluorescence; inhibition, % at 6.7 µM; 1,900 tested, 4% active; AID 2360;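 active = mean PP5 inhibition over triplicate wells above about 9.5% taken from the earlier PP1 screen, limit read from the data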
Large screens that a line does not name were inactive (follow-up assays come after a bar, where shown).

O=C(CN1C(=O)CCC1=O)Nc1nc(-c2nc3ccccc3s2)cs1	none
O=C(O)c1cc(-c2ccccc2)n(-c2ccc(Cl)cc2Cl)n1	PP1 counter 38.0 | PP1 confirm 35.7 | PP5 counter inactive
O=C(NC(C(=O)N/N=C/c1cc([N+](=O)[O-])ccc1O)c1n[nH]c(=O)c2ccccc12)c1ccccc1 (stereo not drawn)	PP1 counter 26.6 | PP1 confirm 17.9 | PP5 counter inactive
Cc1ccc(C)c(N2C(=N)S/C(=C\c3ccc(-c4ccccc4C(=O)O)o3)C2=O)c1	none
Cc1ccc(C)c(NC(=O)CSc2nnc(-c3ccncc3)o2)c1	none (no result: PAFAH1B2 inh, PAFAH2 FP inh, PAFAH1B3 inh)
CCN(Cc1ccccc1)S(=O)(=O)c1ccc(C(=O)N(CCCN(C)C)c2nc3c(C)c(C)ccc3s2)cc1	PP1 counter 19 | PP1 confirm inactive | PP5 counter inactive
C#CCOCCOCCOCCNc1nc(N2CCN(C(=O)CCCCCCCCCCNC(=O)Cn3cc(CCCCCN)nn3)CC2)nc(N2CCN(C(=O)CCCCCCCCCCNC(=O)[C@H](CO)n3cc(CCCCCN)nn3)CC2)n1	PP1 counter 34.9 | PP1 confirm inactive | PP5 counter inactive
Cc1c([N+](=O)[O-])cc(S(=O)(=O)Nc2ccc(-c3ccc(N4CCCC4)nn3)cc2)cc1[N+](=O)[O-]	PP1 counter 18.9, pPAFAH inh 28.5 | PP1 confirm 21.5 | PP5 counter inactive
CCc1ccccc1N(C)S(=O)(=O)c1ccc2[nH]cc(C(=O)O)c(=O)c2c1	PP1 counter 24 | PP1 confirm 18 | PP5 counter inactive
Cc1cc(C(=O)CSc2nnc(N)s2)c(C)n1CCc1ccc(F)cc1	none
Clc1ccc(C2Nc3cccc4cccc(c34)N2)cc1	none
CSc1nnc(-c2cc3c(s2)-c2ccccc2CC3)o1	none
CCN(CC)CCOC(=O)c1ccc(N/C=C(/C#N)c2nc(-c3cc4ccccc4oc3=O)cs2)cc1	none (no result: PP5 inh, PP1 counter, pPAFAH inh)
COc1ccccc1C(=O)N=C1NC(=O)CC2C(=O)NCCN12 (stereo not drawn)	none
Cc1cc(S(=O)(=O)N2CCN(CC(=O)N(C)Cc3ccccc3)CC2)ccc1Br	none (no result: PP5 inh, PP1 counter, pPAFAH inh)
COCCCNc1nc2ccccc2nc1NS(=O)(=O)c1cccs1	none
Nc1cc(=O)[nH]c(SCC(=O)N2N=C(c3ccc(Cl)cc3)CC2c2ccco2)n1 (stereo not drawn)	PP1 counter 20.5 | PP1 confirm inactive | PP5 counter inactive
CCC1CCCCN1CCCNC(=O)Cn1cc2c(n1)-c1c(oc(C(=O)N3CCCC3)c1C)CC2 (stereo not drawn)	none
COCCN1C(=O)Cc2c1nc(N)c1c(N)nc(N3CCN(c4ccc(F)cc4)CC3)c(C#N)c21	PP1 counter 19 | PP1 confirm inactive | PP5 counter inactive
COC(=O)c1ccc(CSc2nc3c(c(=O)n2-c2ccc(F)cc2)SCC3)o1	none
Nc1nc(-c2ccccn2)nc(N)c1Cc1ccc(Cl)cc1Cl	PP1 counter 34 | PP1 confirm 47 | PP5 counter inactive
CCc1nnc(NS(=O)(=O)c2ccc(NC(=S)NC(=O)/C=C/c3ccc(C(C)C)cc3)cc2)s1	PP1 counter 26 | PP1 confirm 32 | PP5 counter inactive
O=C(NCC1CCCO1)c1ccc2c(=O)n(CC3CCCO3)c(=S)[nH]c2c1 (stereo not drawn)	none
COC(=O)c1ccc(OCC(=O)NC2CCCCCCC2)cc1	none (no result: PP5 inh, PP1 counter)
CN(Cc1nccs1)C(=O)C1CCC(=O)N(CCc2cccc(F)c2)C1 (stereo not drawn)	none
c1ccc(CCNc2nc(-c3ccccn3)nc3ccccc23)cc1	PP1 counter 29 | PP1 confirm 50 | PP5 counter inactive
C=CCn1c2ccccc2c2nnc(SCCCn3c(=O)[nH]c4ccccc43)nc21	none (no result: PP5 inh, PP1 counter, pPAFAH inh)
O=[N+]([O-])c1cc([N+](=O)[O-])c(Oc2cc(Cl)ccc2Cl)cc1NC1CCCCCCC1	none
On1nnc2ccccc21	none
COc1ccc(CN2C(=O)c3cccnc3C2O)cc1 (stereo not drawn)	PP1 counter 34.3 | PP1 confirm 24.9 | PP5 counter inactive
COCCCNC(=O)CCC(=O)NNc1nc2ccccc2c2nc(C)nn12	none
Cc1cc2c(=Cc3ccc(N(C)C)cc3)c3ccccc3n2[n+]1C	none (no result: PP5 inh, PP1 counter, pPAFAH inh)
COc1ccccc1N1Cc2ccccc2C1	PP1 counter 18 | PP1 confirm 24 | PP5 counter inactive
Cc1ccc(S(=O)(=O)N(CC(=O)N/N=C/c2ccccc2C(=O)O)c2cc(Cl)cc(Cl)c2)cc1	PP1 counter 18.9 | PP1 confirm 19.4 | PP5 counter inactive
CCOC(=O)CN(C(=O)CSc1nnc(CNc2ccc(F)cc2)n1C)c1ccccc1	none
O=C(CCC(=O)N1CCCCC1)Nc1nnc(C2CCCCC2)s1	none
Cc1cc(N2CCCC2)ccc1/C=N/n1cnnc1	PP1 counter 17.6 | PP1 confirm inactive | PP5 counter inactive
NC(=O)[C@H](Cc1cc2ccccc2s1)NC(=O)[C@@H]1CC2(CC(c3cccc(NC(=O)[C@@H]4CCC(=O)N4)c3)=NO2)CN1C(=O)/C=C/c1c(F)cccc1Cl (stereo partly drawn)	PP1 counter 30 | PP1 confirm 20 | PP5 counter inactive
COc1ccccc1CCc1nnc(CCC(=O)NC(C)Cc2cccs2)o1 (stereo not drawn)	none
CCn1c(CC(=O)Nc2ccc(C)cc2)nnc1SCC(=O)N1CCOCC1	PP1 counter 26.4 | PP1 confirm inactive | PP5 counter inactive
Cc1nnc(NC(=O)c2cc(-c3ccco3)nc3ccccc23)s1	PP1 counter 30, pPAFAH inh 27 | PP1 confirm inactive | PP5 counter inactive
CC(=O)Nc1nnc(CSCc2ccc(F)cc2)s1	none
O=S1(=O)CC/C(=N\Nc2ccccc2)c2ccsc21	none
CC(=O)c1ccc(NC(=O)Cc2cccs2)cc1	none
O=C(CSc1nc2c([nH]c3ccccc32)c(=O)n1-c1cccc(Cl)c1)N1CCOCC1	PP1 counter 22 | PP1 confirm 25 | PP5 counter inactive
Cc1ccc(CNC(=O)COC(=O)c2cc3c(s2)CCC(C)C3)cc1 (stereo not drawn)	none
CCn1nc(C)c(Br)c1-c1nc(CS(=O)(=O)c2ccc(F)cc2)no1	none
COC(=O)C(F)(Sc1c(C)n(C)n(-c2ccccc2)c1=O)C(F)(F)F (stereo not drawn)	none
CN1CCN(S(=O)(=O)c2cccc(C(=O)Oc3ccc(Br)cc3F)c2)CC1	PP1 counter 34 | PP1 confirm inactive | PP5 counter inactive
O=C(Nc1ccc(N2C(=O)C3C4C=CC(C4)C3C2=O)cc1)Nc1nncs1 (stereo not drawn)	none
CCCn1c(=O)c(C(=O)NNC(=O)c2ccccc2[N+](=O)[O-])c(O)c2ccccc21	PP1 counter 19.9 | PP1 confirm 18.3 | PP5 counter inactive
CN1CCN(C(c2ccc(Br)cc2)c2cc(Cl)c3cccnc3c2O)CC1 (stereo not drawn)	PP1 counter 24.1 | PP1 confirm inactive | PP5 counter inactive
CCOC(=O)c1sc(N)c(C(=O)OCC)c1COC(=O)C1CC(=O)N(Cc2ccco2)C1 (stereo not drawn)	none
COc1ccc(NC(=O)NNC(=O)C(O)(c2ccccc2)c2ccccc2)cc1	PP1 counter 21.4 | PP1 confirm inactive | PP5 counter inactive
N#Cc1c(N)nc2c(c1N)CC(=O)N2c1ccccc1-c1ccccc1	none
CCn1c2ccccc2c2cc(NC(=O)CC(C)=O)ccc21	none
